Assay results as given in the supplement of paper PMC10849652.
Of roughly 7,900 targets only a part is listed; those with a hit were picked by preference. About 0.6% of all pairs of compound and target were hits.

Tests used:
Experiment in all cases: log2 fold change, soluble protein after heating vs DMSO (PISA); higher = thermal stabilisation; K562 cells, 10 uM, 30 min; active = over 0.2 and 3.5 SD of the protein, either way, in both replicates (recomputed)
erlotinib = compound: C#Cc1cccc(Nc2ncnc3cc(OCCOC)c(OCCOC)cc23)c1 [erlotinib]
How it was run: (§1)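 Thermal stability values are relative to control samples and come from duplicates. They are expressed as log2 fold changes. For measurement, K562 cells (2×10^6 cells/mL) received 10 μM compound for 30 min, and aliquots were heated for 3 min over 48°C-58°C, pooled, and extracted at 4°C in PBS with 0.5% NP-40. Soluble protein, the supernatant after 21,000xg for 90 min, was quantified by TMTpro 16plex LC-MS/MS with equalised channel sums.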

[1] = compound: C/C(=N\NC(=O)C1=CC(=CC=C1)S(=O)(=O)N2CCOCC2)/C3=C(C=CC(=C3)Cl)O
How it was run: as §1

[2] = compound: C1=CC(=C(C=C1Cl)C2=NC3=NC=CN=C3C(=N2)NC4=CC=NC=C4)F
How it was run: as §1

[3] = compound: C1=CC(=CC=C1C2=NC3=C(N2)C=C(C=C3)C(=O)N)OC4=CC=C(C=C4)Cl
How it was run: as §1

[4] = compound: C1=CC2=C(C=CC(=C2)/C=C\3/C(=O)NC(=NCC4=CC=CS4)S3)N=C1
How it was run: as §1

[5] = compound: C1=CC2=NC=CN=C2C=C1/C=C/3\C(=O)NC(=O)S3
How it was run: as §1

[6] = compound: C1=CC=C(C=C1)C2=NC(=C(N2)C3=CC=NC=C3)C4=CC(=C(C=C4)Cl)O
How it was run: as §1

[7] = compound: C1=CC=C2C(=C1)C3=NNC4=CC=CC(=C43)C2=O
How it was run: as §1

[8] = compound: C1CCN(C1)C(=O)NC2=CC=CC(=C2)NC3=NC=C(C(=N3)NCCC4=CN=CN4)Br
How it was run: as §1

[9] = compound: C1CN(CCC1(CC2=CC=C(C=C2)Cl)N)C3=NC=NC4=C3C=CN4
How it was run: as §1

IRAK-1-4 Inhibitor I = compound: C1COCCN1CCN2C3=CC=CC=C3N=C2NC(=O)C4=CC(=CC=C4)[N+](=O)[O-] [IRAK-1-4 Inhibitor I]
How it was run: as §1

ibrutinib = compound: C=CC(=O)N1CCC[C@@H](n2nc(-c3ccc(Oc4ccccc4)cc3)c3c(N)ncnc32)C1 [ibrutinib]
How it was run: as §1

[10] = compound: CC(=O)c1cnc2ccc(-c3cc(Cl)c(O)c(Cl)c3)nc2c1N[C@H]1CC[C@H](CN(C)C)CC1
How it was run: as §1

ralimetinib = compound: CC(C)(C)Cn1c(N)nc2ccc(-c3[nH]c(C(C)(C)C)nc3-c3ccc(F)cc3)nc21 [ralimetinib]
How it was run: as §1

[11] = compound: CC(C)(O)CC(=O)NCCn1ccc2ncnc(Nc3ccc(Oc4cccc(C(F)(F)F)c4)c(Cl)c3)c21
How it was run: as §1

[12] = compound: CC(C)C1=C2N=C(C=C(N2N=C1)NCC3=CC=CC=C3)NCCCCCCN
How it was run: as §1

[13] = compound: CC(C)C[C@@H](C=O)NC(=O)[C@H](CC(C)C)NC(=O)[C@H](CC(C)C)NC(=O)OCc1ccccc1
How it was run: as §1

pinometostat = compound: CC(C)N(C[C@H]1O[C@@H](n2cnc3c(N)ncnc32)[C@H](O)[C@@H]1O)[C@H]1C[C@@H](CCc2nc3cc(C(C)(C)C)ccc3[nH]2)C1 [pinometostat]
How it was run: as §1

[14] = compound: CC1=C(C(CC(=O)N1)C2=CC=C(C=C2)C(F)(F)F)C(=O)NC3=C(C=C4C(=C3)C=NN4)F
How it was run: as §1

[15] = compound: CC1=C(C2=C(C=C1)C(=O)C3=CC=CC=C3N2CCCN)C
How it was run: as §1

Measured: log2 fold change

SRP68 (UniProt Q9UHB9)
Sequence of UniProt Q9UHB9 (Q9UHB9 whole entry, looked up): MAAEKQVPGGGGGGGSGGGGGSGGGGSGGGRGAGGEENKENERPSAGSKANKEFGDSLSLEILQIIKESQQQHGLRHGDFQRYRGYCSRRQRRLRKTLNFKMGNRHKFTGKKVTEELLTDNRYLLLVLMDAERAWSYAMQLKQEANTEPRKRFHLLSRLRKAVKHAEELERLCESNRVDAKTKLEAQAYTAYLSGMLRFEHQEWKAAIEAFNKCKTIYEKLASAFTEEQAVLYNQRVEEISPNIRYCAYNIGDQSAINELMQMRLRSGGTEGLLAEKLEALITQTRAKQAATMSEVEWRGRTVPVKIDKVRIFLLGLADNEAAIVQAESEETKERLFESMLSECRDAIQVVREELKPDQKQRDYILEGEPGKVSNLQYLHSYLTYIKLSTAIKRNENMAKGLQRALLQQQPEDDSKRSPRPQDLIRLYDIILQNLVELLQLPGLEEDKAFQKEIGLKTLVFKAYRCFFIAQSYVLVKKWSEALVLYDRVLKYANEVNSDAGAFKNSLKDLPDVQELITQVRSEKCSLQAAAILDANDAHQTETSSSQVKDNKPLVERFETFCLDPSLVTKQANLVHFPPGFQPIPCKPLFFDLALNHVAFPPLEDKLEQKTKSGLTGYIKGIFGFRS
active: [15] -0.345
inactive: erlotinib 0.047 | [1] 0.034 | [2] -0.043 | [3] -0.071 | [4] 0.011 | [5] 0.01 | [6] 0.002 | [7] -0.087 | [8] 0.015 | [9] -0.107 | IRAK-1-4 Inhibitor I -0.118 | ibrutinib -0.037 | [10] 0.014 | ralimetinib 0.071 | [11] -0.065 | [12] -0.272 | [13] 0.065 | pinometostat 0.145 | [14] -0.016

TIAL1 isoform 2 (UniProt Q01085)
Sequence of UniProt Q01085 (Q01085 whole entry, looked up): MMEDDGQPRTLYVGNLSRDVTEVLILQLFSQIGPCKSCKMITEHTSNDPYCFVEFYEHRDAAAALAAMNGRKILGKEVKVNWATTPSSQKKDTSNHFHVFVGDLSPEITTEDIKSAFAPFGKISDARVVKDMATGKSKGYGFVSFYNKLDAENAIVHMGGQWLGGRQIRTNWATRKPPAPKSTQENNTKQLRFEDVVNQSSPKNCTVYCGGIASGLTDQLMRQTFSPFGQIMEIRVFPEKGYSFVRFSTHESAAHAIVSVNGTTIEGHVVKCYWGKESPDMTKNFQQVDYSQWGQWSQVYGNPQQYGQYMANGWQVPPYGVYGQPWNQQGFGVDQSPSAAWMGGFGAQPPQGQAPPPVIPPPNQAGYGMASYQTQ
inactive: erlotinib 0.013 | [1] -0.004 | [2] 0.002 | [3] 0 | [4] 0.02 | [5] 0.008 | [6] -0.026 | [7] 0.018 | [8] 0.032 | [9] -0.004 | IRAK-1-4 Inhibitor I 0.044 | ibrutinib 0.011 | [10] -0.035 | ralimetinib -0.05 | [11] 0.001 | [12] 0.106 | [13] 0.019 | pinometostat -0.039 | [14] -0.02
active: [15] 0.238

SRSF4 (UniProt Q08170)
Sequence of UniProt Q08170 (Q08170 whole entry, looked up): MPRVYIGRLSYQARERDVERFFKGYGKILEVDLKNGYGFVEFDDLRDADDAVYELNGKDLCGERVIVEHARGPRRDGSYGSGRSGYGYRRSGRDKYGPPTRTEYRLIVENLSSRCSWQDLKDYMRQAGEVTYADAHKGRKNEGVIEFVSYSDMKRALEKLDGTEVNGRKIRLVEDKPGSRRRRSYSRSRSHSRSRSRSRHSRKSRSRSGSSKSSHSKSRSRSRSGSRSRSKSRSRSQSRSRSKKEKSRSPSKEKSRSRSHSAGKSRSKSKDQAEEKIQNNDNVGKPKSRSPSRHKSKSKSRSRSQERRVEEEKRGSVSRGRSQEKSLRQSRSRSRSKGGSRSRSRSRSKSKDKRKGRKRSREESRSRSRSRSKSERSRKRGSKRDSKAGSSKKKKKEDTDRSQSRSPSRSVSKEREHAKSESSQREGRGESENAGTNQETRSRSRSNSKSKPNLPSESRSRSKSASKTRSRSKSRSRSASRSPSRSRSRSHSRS
inactive: erlotinib -0.054 | [1] 0.015 | [2] -0.325 | [3] 0.05 | [4] -0.155 | [5] -0.072 | [6] -0.024 | [7] -0.109 | [8] 0.007 | [9] -0.254 | IRAK-1-4 Inhibitor I -0.306 | ibrutinib 0.069 | [10] -0.261 | ralimetinib 0.125 | [11] 0.088 | [12] -0.174 | [13] 0.019 | pinometostat 0.126 | [14] -0.009 | [15] -0.379

SMARCA5 (UniProt O60264)
active: [15] -0.97
inactive: erlotinib 0.103 | [1] 0.044 | [2] -0.058 | [3] 0.005 | [4] -0.012 | [5] 0.078 | [6] 0.052 | [7] -0.103 | [8] -0.109 | [9] -0.227 | IRAK-1-4 Inhibitor I -0.108 | ibrutinib -0.135 | [10] 0.103 | ralimetinib 0.033 | [11] -0.113 | [12] -0.025 | [13] 0.084 | pinometostat 0.068 | [14] -0.135

SLC25A36 (UniProt Q96CQ1)
inactive: erlotinib -0.077 | [1] 0.008 | [2] -0.083 | [3] 0.003 | [4] 0.031 | [5] 0.102 | [6] -0.104 | [7] -0.034 | [8] 0.053 | [9] 0.068 | IRAK-1-4 Inhibitor I 0.048 | ibrutinib 0.066 | [10] 0.029 | ralimetinib 0.019 | [11] -0.167 | [12] -0.03 | [13] 0.007 | pinometostat 0.01 | [14] 0.108 | [15] 0.012

TBK1 (UniProt Q9UHD2)
inactive: erlotinib -0.042 | [1] 0.009 | [2] 0.003 | [3] -0.048 | [4] 0.044 | [5] 0.026 | [6] -0.082 | [7] 0.009 | [8] 0.029 | [9] -0.105 | IRAK-1-4 Inhibitor I -0.046 | ibrutinib -0.019 | [10] -0.162 | ralimetinib 0.024 | [11] -0.067 | [12] -0.208 | [13] 0.046 | pinometostat 0.087 | [14] 0.028 | [15] -0.091

SMAP (UniProt O00193)
Sequence of UniProt O00193 (O00193 whole entry, looked up): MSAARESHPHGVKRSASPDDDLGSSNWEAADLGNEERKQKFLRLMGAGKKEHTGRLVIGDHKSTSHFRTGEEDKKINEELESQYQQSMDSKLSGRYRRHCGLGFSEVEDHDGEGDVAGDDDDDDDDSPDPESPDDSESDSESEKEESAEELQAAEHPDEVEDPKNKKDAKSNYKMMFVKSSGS
inactive: erlotinib -0.006 | [1] 0.026 | [2] 0.119 | [3] 0.017 | [4] -0.063 | [5] 0.073 | [6] -0.012 | [7] 0.015 | [8] 0.006 | [9] 0.047 | IRAK-1-4 Inhibitor I 0.134 | ibrutinib -0.063 | [10] -0.021 | ralimetinib 0.007 | [11] -0.004 | [12] 0.058 | [13] -0.018 | pinometostat -0.049 | [14] 0.029 | [15] -0.021

SLC4A2 (UniProt P04920)
Sequence of UniProt P04920 (P04920 whole entry, looked up): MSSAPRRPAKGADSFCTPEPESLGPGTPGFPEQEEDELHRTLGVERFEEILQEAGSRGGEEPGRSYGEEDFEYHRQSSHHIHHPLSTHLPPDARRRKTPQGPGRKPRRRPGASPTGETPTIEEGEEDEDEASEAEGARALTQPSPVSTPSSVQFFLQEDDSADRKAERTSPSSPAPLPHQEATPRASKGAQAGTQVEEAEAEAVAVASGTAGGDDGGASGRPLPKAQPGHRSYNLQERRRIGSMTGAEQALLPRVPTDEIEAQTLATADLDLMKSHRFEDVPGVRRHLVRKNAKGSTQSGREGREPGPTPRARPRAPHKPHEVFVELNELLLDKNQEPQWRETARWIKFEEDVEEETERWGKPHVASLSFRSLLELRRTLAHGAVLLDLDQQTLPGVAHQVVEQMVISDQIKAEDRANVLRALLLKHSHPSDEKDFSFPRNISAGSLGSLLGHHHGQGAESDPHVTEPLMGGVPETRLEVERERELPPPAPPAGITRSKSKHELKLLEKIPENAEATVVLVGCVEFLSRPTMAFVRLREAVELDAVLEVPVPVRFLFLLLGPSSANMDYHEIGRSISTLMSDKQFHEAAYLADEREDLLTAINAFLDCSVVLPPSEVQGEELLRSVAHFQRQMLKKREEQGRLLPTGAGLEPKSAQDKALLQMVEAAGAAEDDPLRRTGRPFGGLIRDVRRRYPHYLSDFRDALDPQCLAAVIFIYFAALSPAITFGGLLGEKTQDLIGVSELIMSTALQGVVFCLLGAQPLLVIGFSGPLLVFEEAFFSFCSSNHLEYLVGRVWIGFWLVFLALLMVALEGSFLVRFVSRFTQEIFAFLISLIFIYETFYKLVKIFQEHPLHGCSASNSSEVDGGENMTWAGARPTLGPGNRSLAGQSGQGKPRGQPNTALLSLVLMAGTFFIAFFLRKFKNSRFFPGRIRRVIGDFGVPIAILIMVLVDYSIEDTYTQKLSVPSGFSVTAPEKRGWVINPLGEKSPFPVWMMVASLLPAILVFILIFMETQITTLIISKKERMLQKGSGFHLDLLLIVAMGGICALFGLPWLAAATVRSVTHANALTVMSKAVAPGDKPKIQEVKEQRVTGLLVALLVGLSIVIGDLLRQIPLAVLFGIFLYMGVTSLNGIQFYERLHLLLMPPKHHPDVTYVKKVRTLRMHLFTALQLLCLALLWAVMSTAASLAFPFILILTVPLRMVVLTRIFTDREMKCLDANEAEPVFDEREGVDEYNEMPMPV
inactive: erlotinib 0.015 | [1] 0.073 | [2] -0.062 | [3] 0.047 | [4] 0.076 | [5] 0.047 | [6] 0.043 | [7] -0.026 | [8] -0.023 | [9] 0.002 | IRAK-1-4 Inhibitor I 0.022 | ibrutinib -0.024 | [10] -0.015 | ralimetinib 0.003 | [11] -0.07 | [12] -0.165 | [13] 0.143 | pinometostat 0.054 | [14] 0.042 | [15] 0.01

SPINDOC (UniProt Q9BUA3)
inactive: erlotinib -0.013 | [1] -0.017 | [2] -0.01 | [3] -0.044 | [4] 0.036 | [5] 0.074 | [6] -0.063 | [7] -0.066 | [8] -0.129 | [9] 0.09 | IRAK-1-4 Inhibitor I 0.029 | ibrutinib 0.089 | [10] 0.017 | ralimetinib 0.084 | [11] -0.01 | [12] 0.103 | [13] 0 | pinometostat 0.075 | [14] 0.093 | [15] -0.24

SNUPN (UniProt O95149)
inactive: erlotinib -0.091 | [1] 0.032 | [2] 0.136 | [3] -0.019 | [4] 0.069 | [5] 0.037 | [6] -0.085 | [7] -0.053 | [8] 0.024 | [9] -0.061 | IRAK-1-4 Inhibitor I 0.037 | ibrutinib -0.039 | [10] -0.089 | ralimetinib -0.026 | [11] -0.045 | [12] -0.034 | [13] 0.037 | pinometostat 0.07 | [14] -0.002 | [15] -0.184

THRAP3 (UniProt Q9Y2W1)
Sequence of UniProt Q9Y2W1 (Q9Y2W1 whole entry, looked up): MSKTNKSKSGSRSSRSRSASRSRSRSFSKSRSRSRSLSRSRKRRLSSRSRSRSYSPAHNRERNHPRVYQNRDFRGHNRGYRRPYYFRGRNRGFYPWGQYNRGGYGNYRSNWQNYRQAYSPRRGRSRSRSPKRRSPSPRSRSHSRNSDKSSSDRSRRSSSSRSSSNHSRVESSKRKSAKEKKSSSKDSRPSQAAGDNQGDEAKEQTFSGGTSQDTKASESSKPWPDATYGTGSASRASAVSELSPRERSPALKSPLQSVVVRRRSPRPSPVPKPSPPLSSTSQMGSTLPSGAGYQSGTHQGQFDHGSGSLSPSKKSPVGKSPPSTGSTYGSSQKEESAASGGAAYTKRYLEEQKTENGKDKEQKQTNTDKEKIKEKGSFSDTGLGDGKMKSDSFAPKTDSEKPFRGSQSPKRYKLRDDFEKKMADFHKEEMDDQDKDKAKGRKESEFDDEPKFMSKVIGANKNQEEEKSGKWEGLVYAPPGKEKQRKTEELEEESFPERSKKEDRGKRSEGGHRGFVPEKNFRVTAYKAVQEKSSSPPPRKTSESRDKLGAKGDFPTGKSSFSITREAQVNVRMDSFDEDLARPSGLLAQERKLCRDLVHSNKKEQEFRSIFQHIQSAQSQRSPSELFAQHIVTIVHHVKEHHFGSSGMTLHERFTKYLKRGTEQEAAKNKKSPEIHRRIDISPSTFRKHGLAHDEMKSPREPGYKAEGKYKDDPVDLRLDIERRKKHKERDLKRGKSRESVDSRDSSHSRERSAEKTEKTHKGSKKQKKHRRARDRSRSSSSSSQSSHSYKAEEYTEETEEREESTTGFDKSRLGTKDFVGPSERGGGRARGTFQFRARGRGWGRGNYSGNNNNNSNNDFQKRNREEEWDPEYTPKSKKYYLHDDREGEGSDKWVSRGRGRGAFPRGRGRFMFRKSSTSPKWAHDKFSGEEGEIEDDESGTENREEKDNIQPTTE
active: [10] -0.581
inactive: erlotinib 0.081 | [1] 0.023 | [2] -0.071 | [3] 0.067 | [4] -0.094 | [5] -0.002 | [6] -0.097 | [7] -0.171 | [8] 0.038 | [9] -0.09 | IRAK-1-4 Inhibitor I -0.116 | ibrutinib 0.01 | ralimetinib -0.026 | [11] -0.032 | [12] -0.12 | [13] 0.075 | pinometostat 0.057 | [14] 0.066 | [15] -0.018

STARD3 (UniProt Q14849)
active: [12] -0.429
inactive: erlotinib -0.073 | [1] 0.133 | [2] -0.05 | [3] 0.022 | [4] -0.095 | [5] 0.058 | [6] -0.028 | [7] 0.197 | [8] 0.059 | [9] 0.04 | IRAK-1-4 Inhibitor I -0.075 | ibrutinib 0.23 | [10] -0.033 | ralimetinib 0.033 | [11] -0.075 | [13] 0.122 | pinometostat 0 | [14] 0.222 | [15] -0.044

SNRPD3 (UniProt P62318)
Sequence of UniProt P62318 (P62318 whole entry, looked up): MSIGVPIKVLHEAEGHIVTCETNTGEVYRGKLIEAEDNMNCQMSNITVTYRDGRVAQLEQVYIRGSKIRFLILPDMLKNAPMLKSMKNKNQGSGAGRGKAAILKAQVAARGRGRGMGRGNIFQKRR
inactive: erlotinib -0.019 | [1] -0.02 | [2] -0.04 | [3] -0.038 | [4] 0.012 | [5] 0.079 | [6] -0.113 | [7] -0.076 | [8] 0.068 | [9] -0.012 | IRAK-1-4 Inhibitor I 0.002 | ibrutinib -0.006 | [10] 0.067 | ralimetinib -0.022 | [11] 0.208 | [12] 0.162 | [13] 0.017 | pinometostat 0.027 | [14] -0.008 | [15] 0.022

TM9SF4 (UniProt Q92544)
inactive: erlotinib -0.015 | [1] 0.011 | [2] -0.006 | [3] 0.052 | [4] -0.054 | [5] -0.002 | [6] 0.008 | [7] 0.038 | [8] -0.012 | [9] 0.066 | IRAK-1-4 Inhibitor I -0.006 | ibrutinib 0.008 | [10] -0.016 | ralimetinib 0.031 | [11] -0.006 | [12] -0.033 | [13] 0.029 | pinometostat 0.016 | [14] -0.015 | [15] 0.077

TANK (UniProt Q92844)
Sequence of UniProt Q92844 (Q92844 whole entry, looked up): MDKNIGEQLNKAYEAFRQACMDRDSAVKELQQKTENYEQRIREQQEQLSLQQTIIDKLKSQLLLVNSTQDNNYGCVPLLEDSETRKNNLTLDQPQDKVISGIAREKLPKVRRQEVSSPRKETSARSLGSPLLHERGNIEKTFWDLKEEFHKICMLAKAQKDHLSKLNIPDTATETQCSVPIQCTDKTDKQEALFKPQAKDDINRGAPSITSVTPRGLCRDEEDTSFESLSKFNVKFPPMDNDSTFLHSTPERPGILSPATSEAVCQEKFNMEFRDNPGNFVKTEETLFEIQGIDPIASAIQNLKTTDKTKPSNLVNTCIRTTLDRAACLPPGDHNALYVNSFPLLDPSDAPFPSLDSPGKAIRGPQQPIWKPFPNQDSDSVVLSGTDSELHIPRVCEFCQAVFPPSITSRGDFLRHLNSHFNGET
inactive: erlotinib -0.019 | [1] -0.031 | [2] 0.101 | [3] -0.048 | [4] 0.002 | [5] 0.053 | [6] -0.024 | [7] -0.028 | [8] 0.014 | [9] 0.01 | IRAK-1-4 Inhibitor I -0.035 | ibrutinib 0.087 | [10] -0.181 | ralimetinib 0.034 | [11] -0.024 | [12] 0.007 | [13] 0.127 | pinometostat -0.047 | [14] 0.033 | [15] -0.053

STK38 (UniProt Q15208)
Sequence of UniProt Q15208 (Q15208 whole entry, looked up): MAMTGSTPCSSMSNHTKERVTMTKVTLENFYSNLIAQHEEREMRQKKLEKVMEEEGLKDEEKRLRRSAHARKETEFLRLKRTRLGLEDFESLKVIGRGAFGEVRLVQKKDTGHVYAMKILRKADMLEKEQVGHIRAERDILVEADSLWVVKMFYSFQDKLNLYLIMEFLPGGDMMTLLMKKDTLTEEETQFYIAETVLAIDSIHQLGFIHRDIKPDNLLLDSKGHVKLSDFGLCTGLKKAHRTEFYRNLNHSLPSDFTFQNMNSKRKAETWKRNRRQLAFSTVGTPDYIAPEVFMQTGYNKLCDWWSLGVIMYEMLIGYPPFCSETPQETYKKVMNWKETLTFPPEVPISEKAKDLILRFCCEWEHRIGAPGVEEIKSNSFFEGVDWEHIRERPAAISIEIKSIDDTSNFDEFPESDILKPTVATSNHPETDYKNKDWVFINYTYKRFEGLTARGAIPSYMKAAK
inactive: erlotinib 0.039 | [1] 0.138 | [2] 0.029 | [3] -0.021 | [4] 0.014 | [5] 0.079 | [6] 0.057 | [7] 0.049 | [8] -0.025 | [9] -0.05 | IRAK-1-4 Inhibitor I 0.004 | ibrutinib -0.073 | ralimetinib 0.101 | [11] -0.085 | [12] -0.089 | [13] 0.016 | pinometostat 0.058 | [14] 0.038 | [15] -0.026
active: [10] -0.308
